Screens: PubChem BioAssay, Sanford-Burnham Center for Chemical Genomics
Shown are actives, neighbours in structure and some others; about 28% of the full set was active somewhere.
PTK2B oligo ant = blocks oligomerization of human Pyk2 in cells; Q293 cells, Pyk2 FERM NanoBiT luminescence; hits give low values; z-score (the deposit names both 25 µM and 10 µM); Q14289; hit rate 0.83% among 99,000;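 active = Z-score of -3 or lower, scaled per plate to the spread of control and sample wells; inactive = z-score above -3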;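 also: negative z-score means lost luminescence so less FERM oligomerization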
CYP2C9 act = increases human cytochrome P450 2C9 activity; activation factor at 5 µM; hit rate 1.4% among 96,000; P11712; recombinant CYP2C9, luciferin-H conversion, luminescence; hits give high values; factor 1 = untreated enzyme, 0 = blocked;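 active = activation factor of 2 or more for CYP2C9 at a 5 µM dose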
Target sequence (P11712 whole entry, looked up): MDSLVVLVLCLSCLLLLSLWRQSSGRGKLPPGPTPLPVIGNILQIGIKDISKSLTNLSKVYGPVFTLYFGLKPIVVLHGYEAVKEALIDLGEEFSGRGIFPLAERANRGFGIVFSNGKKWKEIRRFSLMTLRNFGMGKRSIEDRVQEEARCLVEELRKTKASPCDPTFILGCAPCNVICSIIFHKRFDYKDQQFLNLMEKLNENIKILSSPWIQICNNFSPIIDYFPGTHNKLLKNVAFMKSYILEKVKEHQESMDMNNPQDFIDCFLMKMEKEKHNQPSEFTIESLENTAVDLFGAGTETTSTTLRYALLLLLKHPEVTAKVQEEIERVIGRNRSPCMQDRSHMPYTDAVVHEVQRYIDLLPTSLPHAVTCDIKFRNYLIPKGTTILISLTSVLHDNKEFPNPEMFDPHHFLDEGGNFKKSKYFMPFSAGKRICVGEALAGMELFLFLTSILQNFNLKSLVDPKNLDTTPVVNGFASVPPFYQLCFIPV
CYP2C19 act = activators of human cytochrome P450 2C19; P33261; AID 1025; recombinant CYP2C19, luciferin-H EGE luminescence; hits give high values; 0 = fully inhibited enzyme, 1 = untreated enzyme; 96,000 tested, under 10 active; activation factor at 5 µM;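 active = activation factor of at least 2 at 5 µM in the primary screen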
CYP2C9 inh = human CYP2C9 inhibition. inhibition, % at 5 µM. P11712. CYP2C9 Supersomes, luciferin-H conversion, luminescence. hit rate 20% among 96,000;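 active = blocking of liver enzyme CYP2C9 beyond about 50% at 5 µM, limit read from the data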
CYP2C19 inhib = inhibitors of human CYP2C19 | P33261 | CYP2C19 Supersomes, luciferin-H EGE luminescence, 30 min | inhibition, % at 5 µM | hit rate 21% among 96,000 | AID 778;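 active = CYP2C19 inhibition above a set limit at 5 µM in the primary screen, cut at about 50% in these data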
A number is an active result; - = inactive; . = no result given.

SMILES	PTK2B oligo ant	CYP2C9 act	CYP2C19 act	CYP2C9 inh	CYP2C19 inhib
O=C(N/N=C/c1cccc([N+](=O)[O-])c1)c1cc2c(ccc3ccccc32)o1	-	-	-	-	-
COC(=O)c1cccc(NC(=O)CN(c2ccc3c(c2)OCO3)S(C)(=O)=O)c1C	-	-	-	71	90
Cc1nn(Cc2ccc(Cl)cc2Cl)c(C)c1NC(=O)CCl	-	.	.	.	.
C/C(=N\NC(=O)COc1ccc(C)cc1C(C)C)c1ccc(-n2ccnc2)cc1	-	.	.	.	.
CSc1nc2ccc(NS(=O)(=O)c3c(Cl)cccc3Cl)cc2s1	-	.	.	.	.
CC(=O)c1ccc(NC(=O)CSCC(=O)Nc2ccc3ccccc3c2)cc1	-	-	-	54.7	-
CCNC(=O)CN(Cc1ccccc1)S(=O)(=O)c1ccccc1	-	-	-	-	-
O=C(CN1C(=O)c2ccccc2S1(=O)=O)Nc1ccc(S(=O)(=O)N2CCCCCC2)cc1	-	-	-	87.2	50.1
O=c1cc(C(F)F)oc2c1ccc1ccccc12	-	-	-	-	-
CCN(CCNC(=O)CN(C)S(=O)(=O)c1cccc2nsnc12)c1ccccc1	-	-	-	59	89
O=C(CSc1ccc2nnc(-c3ccncc3)n2n1)N1CCc2ccccc21	.	-	-	50	-
COc1cc(CNCCc2ccccc2)ccc1OCc1ccc(Cl)nc1	-	-	-	-	67.9
C=CCN1C(=Nc2cccnc2)SCC1(O)c1ccc(C)cc1 (stereo not drawn)	.	-	-	78.0	95.4
O=C(O)c1ccc(NS(=O)(=O)/C=C/c2ccccc2)cc1O	-	-	-	55	-
CCOC(=O)C1CCCN(C(=O)c2ccccc2NC(C)=O)C1 (stereo not drawn)	-	-	-	-	-
O=C1c2ccccc2S(=O)(=O)N1CC1CC(c2ccccc2)=NO1 (stereo not drawn)	-	-	-	81	82
O=C(CC(c1ccccc1)C1CCCCC1=O)c1ccco1 (stereo not drawn)	-	.	.	.	.
CCC(=O)Nc1ccc(S(=O)(=O)c2ccc(NC(=O)CC)cc2)cc1	-	-	-	70	-
Cc1ccnc(NC(=O)CCC2COc3ccccc3O2)c1 (stereo not drawn)	-	-	-	55	82
COc1ccc(Cl)cc1C(=O)Nn1c(C)nc2ccccc2c1=O	-	-	-	52.3	57.0
CCc1ccc(N/C(SCc2cccc(F)c2)=C(/C#N)C(=O)NCc2ccco2)cc1	-	-	-	68	55
COC(=O)C1C(=O)c2c([nH]c(C(=O)OC3CCCC3C)c2C)CC1C (stereo not drawn)	.	-	-	56.1	-
Clc1ccc2nc(CN3CCCCC3)cn2c1	-	-	-	-	-
c1coc(-c2nc3nc4ccccc4nc3n2-c2ccc3c(c2)OCCO3)c1	-	-	-	64	-
Cc1cc(C)n(-c2c(F)c(F)c(CO)c(F)c2F)n1	-	-	-	-	-
SMILES	PTK2B oligo ant	CYP2C9 act	CYP2C19 act	CYP2C9 inh	CYP2C19 inhib
CC(=O)Nc1ccc(C(=O)N/N=C/c2ccccc2OC(=O)c2ccc(Cl)cc2)cc1	-	-	-	60	-
CCOc1ccc(-c2[nH]ncc2Oc2cccc(OC)c2)c(O)c1	-	-	-	100.2	99.4
COc1ccc(-c2noc(CCC(=O)N3CCN(Cc4ccccc4)CC3)n2)cc1	-	-	-	95	94
COc1ccc(CNc2nc(SCc3cc(=O)n4cc(Cl)ccc4n3)nc3ccccc23)cc1	-	.	.	.	.
CC(C)(CC(=O)N1CCN(c2ccc(Cl)cc2)CC1)CC1=NS(=O)(=O)c2ccccc2N1	-	-	-	79	64
CCc1nnc(NC(=O)c2ccc(S(=O)(=O)N3CCN(Cc4ccccc4)CC3)cc2)s1	-	-	-	-	-
CCOc1ccc(C2/C(=C(/O)c3ccc(Cl)cc3)C(=O)C(=O)N2CCCN(C)C)cc1OC (stereo not drawn)	.	-	-	-	-
CC(C)c1c(O)nc(SCC(=O)N2CCOCC2)[nH]c1=O	-	-	-	-	-
CCCCn1nc2cc(C(=O)N(CC)c3ccc(OC)cc3)ccc2c1OCC	.	-	-	75	52
Cc1n[nH]c(C)c1SCC(=O)Nc1ccc(F)cc1	-	.	.	.	.
CNC(=S)N1N=C(c2ccc(C)cc2)CC1c1ccc(OC)cc1 (stereo not drawn)	-	-	-	93	77
Cn1cnnc1SCC(=O)c1cc2ccccc2oc1=O	-	-	-	-	-
O=C(c1ccccc1)c1ccc(CN2C(=O)c3ccccc3C2=O)o1	-	-	-	85	91
O=C1c2ccccc2NC2CCCCCN12 (stereo not drawn)	-	.	.	.	.
CCCCCn1c(N2CCN(c3cccc(Cl)c3)CC2)nc2c1c(=O)[nH]c(=O)n2C	-	-	-	96.1	82.5
COc1ccccc1CC(=O)N1CCN(c2cccc(C(F)(F)F)c2)CC1	-	2	-	-	72.3
COc1ccc(CC(=O)O/N=C(\N)Cc2cccc3ccccc23)cc1OC	-	.	.	.	.
COc1ccccc1NC(=O)CSc1nnc(Cc2cccn2C)n1CCc1ccccc1	-	-	-	-	-
COc1ccc(C(=O)Nn2c(C)nnc2-n2nc(C)cc2C)cc1OC	-	.	.	.	.
Cc1cc(Cl)ccc1NC(=O)CSc1nnc(Cc2cccs2)n1Cc1ccco1	-	-	-	-	61
CCOc1ccc(Oc2cc(NC(=O)c3ccco3)cc([N+](=O)[O-])c2)cc1	.	-	-	53	-
CC1CCCC(C)N1CCNC(=O)CCn1nc(-c2ccccc2)ccc1=O (stereo not drawn)	.	-	-	-	-
COc1cc(/C=C/C(=O)OCC(=O)NCC2CCCO2)ccc1OCC#N (stereo not drawn)	-	.	.	.	.
O=C(O)c1cc(S(=O)(=O)NCc2ccco2)c(Cl)cc1Cl	-	-	-	-	-
NC(=O)C1CCN(C(=O)c2cc(S(=O)(=O)N3CCOCC3)c(Cl)cc2Cl)CC1	-	-	-	-	-
SMILES	PTK2B oligo ant	CYP2C9 act	CYP2C19 act	CYP2C9 inh	CYP2C19 inhib
CCCCOc1ccc(/C=c2\sc3ncnn3c2=O)cc1	-	-	-	-	-
Cc1ccccc1N1CCN(c2ncnc3c2cnn3Cc2ccc(Cl)cc2)CC1	-	-	-	76	-
C=CCOc1ccc(CNc2nn[nH]n2)cc1	-	-	-	-	-
CCOc1ccc2nc(NC(=O)CSC3=NCCS3)sc2c1	-	-	-	-	-
CCCOc1ccccc1N/C(=N/c1nc(C)cc(C)n1)NC(=O)Nc1ccc(Cl)cc1	-	-	-	-	-
O=C(Nc1ccc2c(c1)OCCO2)c1ccc(Br)c(S(=O)(=O)N2CCOCC2)c1	-	-	-	53	82
COc1cc2c(cc1OC)CN(CC(=O)Nc1ccc3c(c1)OC(F)(F)O3)CC2	-	-	-	-	-
COc1cc(/C=C(/C#N)c2nc3ccccc3[nH]2)ccc1Oc1ncccc1[N+](=O)[O-]	-	-	-	66	62
Cc1noc(/C=C/c2ccco2)c1S(=O)(=O)N1CCC(C(=O)NC(C)c2ccccc2)CC1 (stereo not drawn)	.	-	-	-	-
O=C(NCc1ccco1)C1CCCN(S(=O)(=O)c2cccc3cccnc23)C1 (stereo not drawn)	.	4.1	-	-	70.4
N#CCC(=N)N1CCN(c2ccccc2Cl)CC1	-	-	-	-	-
COc1ccc(-c2nnc(SCC(=O)Nc3nc4ccccc4s3)n2C)cc1	-	-	-	-	-
